Screening results: PubChem, NMMLSC
RPL19A TOR yeast: modulators of TOR pathway RPL19A-GFP in S. cerevisiae | S. cerevisiae RPL19A-GFP strain, flow cytometry, 3 h; hits give low values | percent response vs DMSO, % at 10 µM | 330,000 tested, 0.3% active | AID 2025;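 active means percent response vs DMSO below 50%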;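 further: median channel GFP fluorescence of the barcoded RPL19A-GFP strain; ratio of sample median GFP to plate DMSO average so 100% = DMSO; lower means less RPL19A-GFP as with rapamycin TOR inhibition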
VLA-4 inh: inhibition in a human VLA-4 binding assay | P13612 | VLA-4 expressing cells, ligand binding flow cytometry | inhibition, % (about 7 µM as worked out from the volumes in the protocol) | 330,000 tested, 0.2% active | AID 2557; in the data active means inhibition above about 50%
Target sequence (P13612 whole entry, looked up): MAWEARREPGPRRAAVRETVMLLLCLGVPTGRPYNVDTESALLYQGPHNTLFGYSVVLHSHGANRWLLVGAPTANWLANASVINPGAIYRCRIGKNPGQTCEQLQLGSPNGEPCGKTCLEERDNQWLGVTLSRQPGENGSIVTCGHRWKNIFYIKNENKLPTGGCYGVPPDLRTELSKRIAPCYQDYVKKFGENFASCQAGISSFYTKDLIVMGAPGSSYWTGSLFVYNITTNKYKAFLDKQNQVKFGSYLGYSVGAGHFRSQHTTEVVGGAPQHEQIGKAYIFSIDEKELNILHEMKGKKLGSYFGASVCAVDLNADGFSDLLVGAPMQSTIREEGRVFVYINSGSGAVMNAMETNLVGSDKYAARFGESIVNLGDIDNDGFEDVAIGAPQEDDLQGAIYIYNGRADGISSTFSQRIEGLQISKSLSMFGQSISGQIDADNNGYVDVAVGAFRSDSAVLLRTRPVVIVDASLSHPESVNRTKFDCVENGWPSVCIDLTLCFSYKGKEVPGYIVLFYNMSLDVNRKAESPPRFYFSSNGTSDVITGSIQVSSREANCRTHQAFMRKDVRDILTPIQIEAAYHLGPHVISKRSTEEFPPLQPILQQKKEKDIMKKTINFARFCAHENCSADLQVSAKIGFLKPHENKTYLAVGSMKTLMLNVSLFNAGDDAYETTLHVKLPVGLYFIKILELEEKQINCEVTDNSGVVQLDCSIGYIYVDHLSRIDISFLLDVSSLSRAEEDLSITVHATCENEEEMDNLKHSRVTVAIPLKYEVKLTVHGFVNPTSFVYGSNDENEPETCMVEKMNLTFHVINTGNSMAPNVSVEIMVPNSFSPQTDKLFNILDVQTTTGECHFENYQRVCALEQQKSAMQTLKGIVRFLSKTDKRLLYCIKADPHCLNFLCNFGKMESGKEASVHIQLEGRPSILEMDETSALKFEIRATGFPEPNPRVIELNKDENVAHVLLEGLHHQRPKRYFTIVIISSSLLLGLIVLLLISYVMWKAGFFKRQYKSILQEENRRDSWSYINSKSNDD
MEP2 TOR yeast: yeast TOR pathway MEP2-GFP modulation; GFP response vs DMSO, % at 10 µM; S. cerevisiae MEP2-GFP strain, flow cytometry GFP, 3 h; 100% = DMSO control level; AID 2016; 330,000 tested, 0.51% active;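 active means GFP response versus DMSO above a set limit, roughly screen mean plus 3 SD, cut at about 180% in these data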;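 further: median GFP fluorescence of the barcode-gated MEP2-GFP cells per well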
LAP4-GFP MLPCN: yeast TOR pathway LAP4-GFP modulation | S. cerevisiae LAP4-GFP multiplex, flow cytometry GFP, 3 h; median GFP as percent of DMSO wells | 320,000 tested, 0.34% active | GFP response vs DMSO, % at 10 µM;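 active means GFP response vs DMSO above a set limit, about the screen mean plus 3 SD, cut at about 150% in these data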
CIT2 TOR yeast: alters CIT2-GFP fluorescence in TOR pathway yeast screen | GFP response vs DMSO, % at 10 µM | S. cerevisiae CIT2-GFP strain, flow cytometry, 3 h; 100 means same as DMSO wells | 320,000 tested, 0.065% active;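 active means GFP response relative to DMSO above a set limit, near the screen mean plus 3 SD, cut at about 150% in these data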;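 further: ratio of well median GFP fluorescence to mean of DMSO wells on the plate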
AGP1-GFP MLPCN: yeast TOR pathway AGP1-GFP modulation. S. cerevisiae AGP1-GFP multiplex flow cytometry, 3 h; GFP as percent of DMSO wells. GFP response vs DMSO, % at 10 µM. 320,000 tested, 0.02% active;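 active means GFP response relative to DMSO above a set limit, near screen average plus 3 SD, cut at about 150% in these data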;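 further: median GFP channel fluorescence of the gated AGP1 strain per well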
VLA-4 mod pick: human VLA-4 allosteric modulation in cherry picked compounds; shares compounds with VLA-4 inh; U937 cells, HUTS-21 LIBS mAb binding, flow cytometry; LDV ligand present at threefold Kd; inhibition, % at 6.7 µM; 1,300 tested, 2% active; in the data active means inhibition above about 40%;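 further: 0% = ligand without compound and 100% = no ligand background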
Numbers without * were called inactive; i = inactive; u = inconclusive; x = not tested or not shown. Sampled rows, rich in hits. Any-hit rate of the full collection: about 1.1%.

SMILES	RPL19A TOR yeast	VLA-4 inh	MEP2 TOR yeast	LAP4-GFP MLPCN	CIT2 TOR yeast	AGP1-GFP MLPCN	VLA-4 mod pick
COC(=O)[C@]1(Cc2ccccc2)N[C@H](CN(C)S(=O)(=O)c2ccc(C(C)(C)C)cc2)[C@@H]2C(=O)N(Cc3ccccc3)C(=O)[C@@H]21	90.4	-15.8	87.2	82.9	77.8	86.5	-6.2
Cc1ccc(C)c(S(=O)(=O)/N=C2\C=C(NS(=O)(=O)c3ccccc3)C(=O)c3ccccc32)c1	99.1	-3.0	99.3	91.3	94.0	95.8	x
NS(=O)(=O)c1ccc(CCNC(=O)CSCC(=O)Nc2ccc(Cl)cc2)cc1	96.4	10.6	103.7	100.0	96.0	97.1	x
COc1cc(Cl)cc(/C=C/c2ccc3ccccc3n2)c1OC(C)=O	105.3	41.2	106.8	101.0	95.5	99.6	-19.2
CCCSC1=NN2CCCC(=O)N=C2S1	121.8	49.6*	109.8	113.7	115.4	114.0	5.7
Cn1cnnc1SCC(=O)N1CCc2ccccc21	97.2	10.4	110.1	98.3	96.2	99.4	x
CCOC(=O)c1c(C)[nH]c(C(=O)COC(=O)CSC)c1C	102.5	91.4*	112.2	108.3	107.7	106.2	-6.7
Cc1cc(=O)[nH]c(-n2nc(C)cc2C)n1	99.8	93.6*	93.5	173.0*	91.8	90.9	15.0
NNC(=O)c1cc2nc(-c3cccs3)cc(C(F)(F)F)n2n1	80.6	24.3	111.4	71.9	u	11.2	x
CC(C)Oc1ccc(C(=O)NC(Cc2c[nH]c3ccccc23)C(=O)NN)cc1 (configuration not stated)	101.0	20.3	93.8	107.3	110.9	109.6	x
Cc1ccc([N+](=O)[O-])cc1N(CC(=O)N1CCCCC1)S(C)(=O)=O	101.9	52.6*	96.6	93.8	101.4	101.3	-3.5
COc1ccc(C(=O)Nc2nncs2)cc1S(=O)(=O)N1CCOCC1	106.9	58.8*	104.8	96.0	105.7	104.8	-3.5
Cc1nn(C(C)C(=O)c2cccc(Cl)c2)c(C)c1[N+](=O)[O-] (configuration not stated)	104.2	3.4	113.5	104.0	105.2	98.0	x
O=C(COC(=O)c1ccccc1Br)NCC1CCCCC1	100.7	1.1	104.9	102.6	98.5	95.8	-21.6
CCOC(=O)c1cccc(NC(=O)CN(c2ccc(C)cc2)S(=O)(=O)c2c(C)n[nH]c2C)c1	98.7	57.1*	109.0	103.5	98.8	105.3	-6.7
COC(=O)C(C)Oc1ccc(Oc2nc(Cl)ccc2Cl)cc1 (configuration not stated)	101.0	51.6*	102.8	106.0	101.2	98.0	-8.2
COC(=O)C(C)Oc1ccc(-c2nccc(-c3ccc(F)cc3)n2)cc1 (configuration not stated)	106.1	8.4	103.7	97.2	103.9	95.3	x
Cc1ccc(NC(=O)c2noc3c2CCc2ccccc2-3)cc1	104.8	-7.0	103.8	102.1	103.4	102.5	x
CCn1c(O)c(/C=C2\C=Nc3ccccc32)sc1=O	106.5	44.1	100.9	103.0	106.2	96.4	-11.0
CC(C)Cn1c(N)c(C(=O)CSc2nnc(-c3ccco3)n2C)c(=O)n(C)c1=O	97.5	53.2*	100.5	95.8	98.7	102.9	-2.8
O=C(c1ccc(Cl)c(NC2=NC3CS(=O)(=O)CC3S2)c1)N1CCN(c2ccc(F)cc2)CC1 (configuration not stated)	101.4	15.0	105.5	97.3	98.0	99.8	0.0
CC(C)C(NC(=O)c1ccccc1F)C(=O)NCc1ccccc1 (configuration not stated)	93.6	51.8*	108.2	92.2	97.0	87.3	-6.7
Cc1ccc(NC(=O)C2C3CC4OC(=O)C2C4C3)cc1Cl (configuration not stated)	96.1	55.7*	96.2	99.8	103.3	x	-5.5
O=C1COc2ccc(-c3n[nH]c(=O)c4ccccc34)cc2N1	102.6	-6.9	102.2	99.5	107.6	106.3	x
COc1cc(/C=C/C(=O)c2ccc3c(c2)OCCO3)cc(Br)c1OCC(=O)N(C)C	99.1	14.2	102.8	96.3	91.8	98.0	x
SMILES	RPL19A TOR yeast	VLA-4 inh	MEP2 TOR yeast	LAP4-GFP MLPCN	CIT2 TOR yeast	AGP1-GFP MLPCN	VLA-4 mod pick
CCOc1ccc(S(=O)(=O)NCc2ccncc2)cc1	103.8	-16.4	108.5	97.3	106.5	112.7	x
COc1cc(C(=O)N/C(=C\c2cn(C)c3ccccc23)C(=O)NCCCN2CCOCC2)cc(OC)c1OC	99.2	6.7	94.3	94.0	94.5	103.5	x
O=c1c(O)c(-c2cc(O)c(O)c(O)c2)oc2cc(O)cc(O)c12	101.5	56.1*	104.7	107.4	81.0	88.8	5.1
CC(C)NC(=O)Cn1c(=O)cnc2ccccc21	106.1	10.9	110.4	91.5	99.5	99.9	x
Cc1onc(-c2c(F)cccc2Cl)c1C(=O)N(C)C1CCCCC1	95.8	-0.2	96.9	106.2	116.2	106.4	x
O=C(Nc1ccccc1)Nc1cccc2cccnc12	101.6	69.4*	98.8	92.6	88.8	101.7	-15.1
COc1ccc(-c2nnc(N)s2)cc1	88.0	-0.3	94.0	78.9	76.8	85.4	x
CCC(C)(C)n1nnnc1C(c1ccccc1)N1CCc2ccccc2C1 (configuration not stated)	101.9	-9.0	106.7	103.8	110.2	104.5	x
O=C(O)c1ccc(CNC(=O)C23CC4CC(CC(C4)C2)C3)cc1	98.3	-0.1	104.0	102.2	96.9	96.2	x
CC(=O)c1ccccc1NS(=O)(=O)c1ccc2c(c1)CC(=O)N2	97.5	7.0	108.9	116.3	81.7	106.8	1.8
CSc1ncccc1C(=O)OCC(=O)c1ccc(S(=O)(=O)N2CCCCC2)cc1	102.1	-1.4	102.7	107.4	107.9	110.4	x
CCOc1ccccc1-n1c(SC(C)C(=O)NCC2CCCO2)nc2ccccc2c1=O (configuration not stated)	101.9	5.1	98.2	105.3	95.0	99.1	x
COc1cccc2[nH]c3c(=O)n(CCCN4CCOCC4)cnc3c12	100.5	-0.6	98.6	104.3	110.9	107.2	10.0
CN(CC(=O)Nc1ccc(Cl)c(C(F)(F)F)c1)C(=O)Cc1ccsc1	82.0	-24.9	102.0	128.0	72.5	80.0	x
COc1ccccc1C1=Nn2c(COc3ccccc3)nnc2SC1	93.2	17.3	89.7	91.8	77.6	85.5	x
